# Measurements taken from paper PMC10726135, “HNF4α isoforms regulate the circadian balance between carbohydrate and lipid metabolism in the liver”.
# In all, about 18,000 sequences were measured (“log2 normalized intensity”: median about 0.39, highest 2% from about 6.6 on). The full list was thinned out, with the highest values kept by preference.
# Biological target: T1, HNF4alpha2 (COS-7 nuclear extract) (Homo sapiens, UniProt P41235 1-474)
# T1 sequence: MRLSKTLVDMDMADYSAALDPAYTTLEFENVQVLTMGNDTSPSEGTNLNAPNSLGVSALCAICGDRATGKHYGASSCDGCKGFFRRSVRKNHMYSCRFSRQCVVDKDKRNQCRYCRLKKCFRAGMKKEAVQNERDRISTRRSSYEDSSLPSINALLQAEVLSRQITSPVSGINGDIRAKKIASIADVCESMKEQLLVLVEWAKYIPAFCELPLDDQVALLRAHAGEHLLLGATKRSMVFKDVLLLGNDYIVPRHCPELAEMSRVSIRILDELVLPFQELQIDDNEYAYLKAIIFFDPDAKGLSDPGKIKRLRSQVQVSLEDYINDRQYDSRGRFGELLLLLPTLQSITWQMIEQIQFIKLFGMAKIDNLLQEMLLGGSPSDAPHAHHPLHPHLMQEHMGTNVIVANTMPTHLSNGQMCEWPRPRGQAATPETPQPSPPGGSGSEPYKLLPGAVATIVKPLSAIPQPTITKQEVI
# Test: protein-binding microarray; COS-7 nuclear extract on double-stranded Agilent 4x180k PBM; binding buffer, salt, pH and temperature not given in the material; high values mean tight binding
# Conditions: chain copies: 2; label: 3' end of strand 1 on the slide; dsDNA, one strand shown
# Procedure, shortened: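 The binding signal is Agilent software's gProcessedSignal after background correction and normalization. Arrays were a custom Agilent SurePrint G3 4x180k design of double-stranded ~60-nt oligonucleotides with ~44,000 test sequences in quadruplicate, probed with nuclear extracts of COS-7 cells transiently expressing a human HNF4α isoform. Scans were made at 2-µm resolution on an Agilent G2565CA scanner.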
row,Sequence,binding signal
1,GAGTTCTTCAAGTCAGTCAAAATGAATAGTGCCTAGGGAGATTAGAGTATCGGTCGA,1.32 log2 normalized intensity
2,CTCATGTGGTCCTAAAATTGACCTTTGATCGCCTAGGGAGATTAGAGTATCGGTCGA,10.5 log2 normalized intensity
3,TTTCTTAATTGCCCTTTGCCCTTTGCCCAAGCCTAGGGAGATTAGAGTATCGGTCGA,8.01 log2 normalized intensity
4,CATTAAGCTTAGCGTTATCAAACCAAATATGCCTAGGGAGATTAGAGTATCGGTCGA,-0.0208 log2 normalized intensity
5,TCTCGGTCAAACCTTTGACCCTTTATAATCGCCTAGGGAGATTAGAGTATCGGTCGA,5.95 log2 normalized intensity
6,GACCTCTGCCCTTCCACCCACTTTATCTTCGCCTAGGGAGATTAGAGTATCGGTCGA,3.26 log2 normalized intensity
7,GGGTCATGCTGGTCTCCTTGCCCCACCCCCGCCTAGGGAGATTAGAGTATCGGTCGA,5.55 log2 normalized intensity
8,ATGCCGGCGTGACCCCCACTGCCTGCCTGCGCCTAGGGAGATTAGAGTATCGGTCGA,3.81 log2 normalized intensity
9,CAGCAATCACCTACCCCCAGATTCTCTGTTGCCTAGGGAGATTAGAGTATCGGTCGA,2.35 log2 normalized intensity
10,CTAGTTAAGTCACTGGGCTGATGACCTTTGGCCTAGGGAGATTAGAGTATCGGTCGA,6.19 log2 normalized intensity
11,CAAATAAACCTTTGACCAATTGACCCTATCGCCTAGGGAGATTAGAGTATCGGTCGA,3.78 log2 normalized intensity
12,CACAGGTAAACATTTGCCTTTAGGGCCCCCGCCTAGGGAGATTAGAGTATCGGTCGA,2.56 log2 normalized intensity
13,TATTCCCAGGTTCCAAAGGTCACCCGTATTGCCTAGGGAGATTAGAGTATCGGTCGA,6.51 log2 normalized intensity
14,TTCCAAAGGTCACCCGTATTCCTTAGCTTAGCCTAGGGAGATTAGAGTATCGGTCGA,1.6 log2 normalized intensity
15,ATGCCCCATGGTAAGAACTACAGTTGACCTGCCTAGGGAGATTAGAGTATCGGTCGA,4.18 log2 normalized intensity
16,ACCAGGGGGCAGAGTGAGCAGCACTTTTGGGCCTAGGGAGATTAGAGTATCGGTCGA,-0.845 log2 normalized intensity
17,GGCATTAATTCTTCTTTGAAAGTTTGGTGGGCCTAGGGAGATTAGAGTATCGGTCGA,2.23 log2 normalized intensity
18,CTTGTAAGCCACAGTACAAAGGTGAGCTTTGCCTAGGGAGATTAGAGTATCGGTCGA,3.57 log2 normalized intensity
19,TAAGTCACTGGGCTGATGACCTTTGACTGAGCCTAGGGAGATTAGAGTATCGGTCGA,7.08 log2 normalized intensity
20,CTTTCTATCAGCTCTCCGTGGACTTTGCCCGCCTAGGGAGATTAGAGTATCGGTCGA,9.49 log2 normalized intensity
21,CCAGTTCTTTTGACCTTTGCCTCATTCTTAGCCTAGGGAGATTAGAGTATCGGTCGA,6.03 log2 normalized intensity
22,CATGGGCTGTCACCTTTACCCCCACTCTCCGCCTAGGGAGATTAGAGTATCGGTCGA,4.46 log2 normalized intensity

row,Sequence,binding signal
1,AAAGGCTGTCACACTTGCCCTTTGCCCTCAGCCTAGGGAGATTAGAGTATCGGTCGA,8.34 log2 normalized intensity
2,ATGTCTCCAGAAACCAACCTTTGATCATTCGCCTAGGGAGATTAGAGTATCGGTCGA,4.87 log2 normalized intensity
3,TCTGAAAAAAGCTATCATTTGTCACTTGGAGCCTAGGGAGATTAGAGTATCGGTCGA,1.38 log2 normalized intensity
4,TGAGACATTTTGTCTTTTCTCCCCTGACTAGCCTAGGGAGATTAGAGTATCGGTCGA,2.63 log2 normalized intensity
5,CCTTGGATCTCCTGCACCTGAACTTTGCTCGCCTAGGGAGATTAGAGTATCGGTCGA,6.35 log2 normalized intensity
6,TTGTTTAGGTACAAAGTCCATTGGAAGCCAGCCTAGGGAGATTAGAGTATCGGTCGA,5.82 log2 normalized intensity
7,TGGTTAGGTATTTTAAGTCACCAGATGAGAGCCTAGGGAGATTAGAGTATCGGTCGA,0.217 log2 normalized intensity
8,ATACTTAGGATTTTTGTGCCTCTTTGGTGAGCCTAGGGAGATTAGAGTATCGGTCGA,1.13 log2 normalized intensity
9,GTAGTGGGGAGGGCATGGACTTTGGAATTAGCCTAGGGAGATTAGAGTATCGGTCGA,7.37 log2 normalized intensity
10,GTCAAAACTTTGTTTGAGTTCCAAAGTCCAGCCTAGGGAGATTAGAGTATCGGTCGA,6.99 log2 normalized intensity
11,ACACAGTACTTTGTACATGGGAATAGACATGCCTAGGGAGATTAGAGTATCGGTCGA,0.863 log2 normalized intensity
12,CTGGCAGCACCTGAAGAATTTGGACTTTGCGCCTAGGGAGATTAGAGTATCGGTCGA,7.7 log2 normalized intensity
13,CAATCCCATGACCTTTGTACTAATGATTTGGCCTAGGGAGATTAGAGTATCGGTCGA,5.84 log2 normalized intensity
14,TGTAATAAGGAGTTGTGTGATAAGGAGGGCGCCTAGGGAGATTAGAGTATCGGTCGA,0.534 log2 normalized intensity
15,CGCATTTCTGCTTCTTCTCATTCTTGGAATGCCTAGGGAGATTAGAGTATCGGTCGA,1.39 log2 normalized intensity
16,AGCCACCGCGCCCCGCCCCCAGTGCACCTTGCCTAGGGAGATTAGAGTATCGGTCGA,5.11 log2 normalized intensity
17,AAGGGCAGCAGTAACCCCCCAGGAGCGAGTGCCTAGGGAGATTAGAGTATCGGTCGA,3.54 log2 normalized intensity
18,TGACCTGGTACTATGACCTTTCACCTTTTAGCCTAGGGAGATTAGAGTATCGGTCGA,6.99 log2 normalized intensity
19,TTATCTCAGATGAGACTTTGGACTTTTGAAGCCTAGGGAGATTAGAGTATCGGTCGA,7.12 log2 normalized intensity
20,AGGTGACCTTTGCTCCGGTTCCCAATAAGTGCCTAGGGAGATTAGAGTATCGGTCGA,5.06 log2 normalized intensity
21,CAGATCCAGTGGACTCTCTGTTTGATCAGCGCCTAGGGAGATTAGAGTATCGGTCGA,1.51 log2 normalized intensity
22,AGGAGGAGGTTCCTGGAACTCTGACCTTTGGCCTAGGGAGATTAGAGTATCGGTCGA,5.97 log2 normalized intensity

row,Sequence,binding signal
1,CTTAAAGGCCTGTGTCGATGTTAACGCTAAGCCTAGGGAGATTAGAGTATCGGTCGA,-0.828 log2 normalized intensity
2,AGGTTAAGACTTTGAATCAGTAAATATTTGGCCTAGGGAGATTAGAGTATCGGTCGA,0.901 log2 normalized intensity
3,CTGTGTCATCTGAACTCTGACCAACGCCTCGCCTAGGGAGATTAGAGTATCGGTCGA,2.73 log2 normalized intensity
4,CATGCTCCCCACCCCCAACTTCCCCAACCCGCCTAGGGAGATTAGAGTATCGGTCGA,6.67 log2 normalized intensity
5,GGCATGGGAAGCAGTGAGGGTGGGTTCAAAGCCTAGGGAGATTAGAGTATCGGTCGA,0.803 log2 normalized intensity
6,GCATTAACATCAACATGGACTTTGAGTCATGCCTAGGGAGATTAGAGTATCGGTCGA,6.21 log2 normalized intensity
7,ATTCCCTTTCTCCTCCCCTCCCCTCCCCCCGCCTAGGGAGATTAGAGTATCGGTCGA,6.91 log2 normalized intensity
8,CAGGACTGCGTAACTTACAGTGCACTTTGAGCCTAGGGAGATTAGAGTATCGGTCGA,4.9 log2 normalized intensity
9,GAGGCTGCTCTCTGTCCCTGCACCCTACCCGCCTAGGGAGATTAGAGTATCGGTCGA,1.6 log2 normalized intensity
10,TCTACCTGACCTCCCAAAATTCTTCACATAGCCTAGGGAGATTAGAGTATCGGTCGA,-0.0778 log2 normalized intensity
11,TAGGGCCTTGCTATGGAGTGGACTTTGGCTGCCTAGGGAGATTAGAGTATCGGTCGA,6.16 log2 normalized intensity
12,ATGACCCAAACTTCACAAAAATGAGTGCAAGCCTAGGGAGATTAGAGTATCGGTCGA,-0.838 log2 normalized intensity
13,CTTTGGACTTGAATTATCCTTATGGTCTCTGCCTAGGGAGATTAGAGTATCGGTCGA,0.855 log2 normalized intensity
14,CAAATTGCTGACTTTCTGTGTCTTGGCAGTGCCTAGGGAGATTAGAGTATCGGTCGA,1.59 log2 normalized intensity
15,CATCTGAACTCTTCATGGACTCCTCTTATCGCCTAGGGAGATTAGAGTATCGGTCGA,1.6 log2 normalized intensity
16,CTACAGGGTATGAATTTAACCTTTGCTCTCGCCTAGGGAGATTAGAGTATCGGTCGA,6.87 log2 normalized intensity
17,TTGTTTACTCATGTGGTCCTAAGACTAACCGCCTAGGGAGATTAGAGTATCGGTCGA,-0.3 log2 normalized intensity
18,GCCACCCTCCTCTCTGGGTCAAAGGTCATCGCCTAGGGAGATTAGAGTATCGGTCGA,9.58 log2 normalized intensity
19,GTCAAGCAATGATCTTCATGAACTTCTGTCGCCTAGGGAGATTAGAGTATCGGTCGA,1.26 log2 normalized intensity
20,CAAATAAAGTTTGAGGAGAGTCAAAGGTTAGCCTAGGGAGATTAGAGTATCGGTCGA,3.24 log2 normalized intensity
